Several values for one entry are separate records, joined by “and”; a condition that tells them apart may be missing. Equal values may be shown once. About 2,000 (36%) of roughly 5,500 compounds were called active. About 18% were inconclusive and are not listed. No stated cut-off is given here; in the data, active means normalized growth mostly below about 0.91 (no sharp cut-off); inconclusive means no clear call, values can overlap the other calls; inactive means mostly above about 0.92. The list shows a part of the results.
Experiment: chemical genetic growth profiling, strain panel (AID 1159580);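 further: tested at 20 µM; growth read once vehicle control cultures reached saturation at 30 °C; 1 = growth at the plate median or of vehicle wells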
Settings: S. cerevisiae deletion strains, growth OD

Measured: normalized growth

c1ccc2c(CC3=NCCN3)cccc2c1
inactive: locus YAL013W, strain DEP1, stronger effect = lower value 1.01 | locus YAL021C, strain ccr4, stronger effect = lower value 0.944 | locus YAL026C, strain drs2, stronger effect = lower value 0.982 | locus YAL030W, strain snc1, stronger effect = lower value 0.986 | locus YBL061C, strain skt5, stronger effect = lower value 0.985 | locus YBR009C, strain hhf1, stronger effect = lower value 0.987 | locus YBR021W, strain FUR4, stronger effect = lower value 0.999 | locus YBR023C, strain chs3, stronger effect = lower value 0.984 | locus YBR171W, strain sec66, stronger effect = lower value 0.976 | locus YBR229C, strain ROT2, stronger effect = lower value 1.01 | locus YBR231C, strain swc5, stronger effect = lower value 0.985 | locus YBR279W, strain paf1, stronger effect = lower value 0.99 | locus YCL011C, strain gbp2, stronger effect = lower value 0.97 | locus YCL016C, strain dcc1, stronger effect = lower value 0.996 | locus YCL029C, strain bik1, stronger effect = lower value 1.03 | locus YCL061C, strain MRC1, stronger effect = lower value 0.981 | locus YCL069W, strain vba3, stronger effect = lower value 0.955 | locus YCR088W, strain abp1, stronger effect = lower value 0.98 | locus YDL005C, strain med2, stronger effect = lower value 0.962 | locus YDL035C, strain GPR1, stronger effect = lower value 1.01 | locus YDL040C, strain nat1, stronger effect = lower value 0.971 | locus YDL074C, strain BRE1, stronger effect = lower value 1.01 | locus YDL101C, strain DUN1, stronger effect = lower value 1.01 | locus YDL134C, strain PPH21, stronger effect = lower value 1.01 | locus YDL185W, strain tfp1, stronger effect = lower value 1.01 | locus YDL192W, strain arf1, stronger effect = lower value 1.02 | locus YDR001C, strain nth1, stronger effect = lower value 0.99 | locus YDR069C, strain doa4, stronger effect = lower value 0.947 | locus YDR101C, strain arx1, stronger effect = lower value 1.02 | locus YDR137W, strain rgp1, stronger effect = lower value 0.985 | locus YDR150W, strain NUM1, stronger effect = lower value 1.01 | locus YDR159W, strain sac3, stronger effect = lower value 0.958 | locus YDR162C, strain NBP2, stronger effect = lower value 1 | locus YDR195W, strain ref2 0.96 | locus YDR297W, strain sur2, stronger effect = lower value 0.975 | locus YDR318W, strain mcm21, stronger effect = lower value 1.02 | locus YDR334W, strain swr1, stronger effect = lower value 0.958 | locus YDR335W, strain msn5, stronger effect = lower value 0.981 | locus YDR388W, stronger effect = lower value 1.02 | locus YDR392W, strain spt3, stronger effect = lower value 0.863 | locus YDR502C, strain sam2, stronger effect = lower value 1.02 | locus YEL003W, strain gim4, stronger effect = lower value 0.945 | locus YEL037C, strain rad23, stronger effect = lower value 0.964 | locus YEL061C, strain CIN8 (second series), stronger effect = lower value 0.965 | locus YEL061C, strain CIN8, stronger effect = lower value 1.01 | locus YER015W, strain faa2, stronger effect = lower value 0.959 | locus YER016W, strain bim1, stronger effect = lower value 0.979 | locus YER110C, stronger effect = lower value 1.02 | locus YER111C, strain swi4, stronger effect = lower value 0.968 | locus YER155C, strain BEM2 (second series), stronger effect = lower value 0.98 | locus YER155C, strain BEM2, stronger effect = lower value 1 | locus YER167W, strain BCK2, stronger effect = lower value 1.02 | locus YFR010W, strain ubp6, stronger effect = lower value 0.96 | locus YGL078C, strain dbp3, stronger effect = lower value 1.02 | locus YGL086W, strain mad1, stronger effect = lower value 1.01 | locus YGL167C, strain pmr1, stronger effect = lower value 0.98 | locus YGL173C, strain kem1, stronger effect = lower value 0.976 | locus YGL227W, strain vid30, stronger effect = lower value 0.975 | locus YGL240W, strain doc1, stronger effect = lower value 0.98 | locus YGL248W, strain PDE1, stronger effect = lower value 1.01 | locus YGL253W, strain hxk2, stronger effect = lower value 0.98 | locus YGR078C, strain PAC10, stronger effect = lower value 1.01 | locus YGR135W, strain pre9, stronger effect = lower value 1.02 | locus YGR229C, strain SMI1, stronger effect = lower value 1.01 | locus YGR252W, strain gcn5, stronger effect = lower value 0.984 | locus YHR013C, strain ard1, stronger effect = lower value 0.901 | locus YHR027C, strain rpn1, stronger effect = lower value 0.972 | locus YHR030C, strain SLT2, stronger effect = lower value 1.01 and 0.973 | locus YHR079C, strain IRE1 (second series), stronger effect = lower value 1.02 | locus YHR079C, strain IRE1, stronger effect = lower value 0.961 | locus YHR094C, strain hxt1, stronger effect = lower value 1.01 | locus YHR129C, strain ARP1, stronger effect = lower value 1 | locus YHR142W, strain chs7, stronger effect = lower value 0.978 | locus YHR200W, strain rpn10, stronger effect = lower value 1.02 | locus YIL066C, strain RNR3, stronger effect = lower value 1.01 | locus YIL073C, strain SPO22, stronger effect = lower value 1.06 | locus YIL125W, strain kgd1, stronger effect = lower value 1.01 | locus YIR030C, strain dcg1, stronger effect = lower value 1.03 | locus YJL092W, strain hpr5, stronger effect = lower value 0.968 | locus YJL095W, strain BCK1 (second series), stronger effect = lower value 0.987 | locus YJL095W, strain BCK1, stronger effect = lower value 1.01 and 1 | locus YJL115W, strain asf1, stronger effect = lower value 0.976 | locus YJL129C, strain trk1, stronger effect = lower value 0.921 | locus YJL134W, strain LCB3, stronger effect = lower value 1.01 | locus YJL154C, strain vps35, stronger effect = lower value 0.972 | locus YJL164C, strain tpk1, stronger effect = lower value 0.978 | locus YJL166W, strain qcr8, stronger effect = lower value 0.968 | locus YJL168C, strain set2, stronger effect = lower value 1.02 | locus YJL187C, strain SWE1 (second series), stronger effect = lower value 1.01 | locus YJL187C, strain SWE1, stronger effect = lower value 0.976 | locus YJR043C, strain POL32, stronger effect = lower value 1.01 | locus YJR066W, strain TOR1, stronger effect = lower value 0.928

— PubChem BioAssay AID1159580 (chemical genetic matrix, 2015)
